“And” between values parts separate entries of the source, which are not always exact repeats. Equal values may be shown once. The whole screen tested about 360,000 compounds, of which about 3,100 (0.86%) were called active. What follows is part of a selection rich in actives, with near analogues and random picks from the rest. Values without a mark were called inactive.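 Rule for the calls: active = at least 50% inhibition at 5 µM, scaled per plate between neutral and stimulator controls; inactive = the rest.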

The nature of this test: NF-kB reporter blockers in CF airway cells – cell-based, GFP fluorescence, uHTS, primary screen (AID 588850).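 Note: PAF is a Pseudomonas aeruginosa culture filtrate used as stimulus; plate controls were PAF-stimulated DMSO wells for no effect and unstimulated DMSO wells for full effect.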 The conditions noted are these: KKLEB NF-kB-GFP reporter, PAF-induced, GFP fluorescence overnight; at 5 µM; active compounds read high.
With `COc1cccc(C(=O)Nc2nnc(S(=O)(=O)N3CCOCC3)s2)c1`, the inhibition (commonly the change of the read-out against control, counted positive when it falls) is -7.5%.

For `CCOc1ccc2[nH]c(=O)c(CN(CCCO)S(=O)(=O)c3ccc(F)cc3)cc2c1`, the inhibition was 2.3%.

In the case of `CC1CN(c2cc(=O)n(-c3cccc(Br)c3)c(=O)[nH]2)CC(C)O1` (centres undefined), the inhibition is -24.9%.

In the case of `NC(=O)c1ncn([C@@H]2O[C@H](CNCc3cnc(N4CCOCC4)s3)[C@@H](O)[C@H]2O)n1`, the inhibition was -11.1%.

Consider `CC(=O)Nc1ccc(NC(=O)CSCc2cnn(-c3ccccc3)c2-n2cccc2)cc1`, for which the inhibition was 11.8%.

Consider `O=C(NC1(C(F)(F)F)N=C2SCCN2C1=O)c1ccco1` (centres undefined), for which the inhibition was 3.6%.

For the molecule `Cc1[nH]c(=O)c(C(=O)/C=C/c2ccccc2)c2c1CCCC2`, the inhibition is 51.1% (active).

Regarding `O=C(NC(Nc1nc2ccc([N+](=O)[O-])cc2s1)(C(F)(F)F)C(F)(F)F)c1ccccc1`, the inhibition was 74.8% (active).

With `CC(Oc1ccc2c(-c3ccccc3)cc(=O)oc2c1)C(=O)NC(Cc1c[nH]c2ccccc12)C(=O)O` (centres undefined), the inhibition was -11.2%.

Turning to `CCOC(=O)CSc1nnc(NC(=O)c2cccc(S(=O)(=O)N3CCCCC3)c2)s1`, the inhibition is 5.1%.

Turning to `CCOC(=O)N1CCN(C(=O)c2nn(-c3ccc(C)cc3)c(=O)c3c2c2ccccc2n3C)CC1`, the inhibition is -7.7%.

For `CC(Sc1nncn1C)C(=O)Nc1ccccc1-c1ccccc1` (centres undefined), the inhibition is -12.2%.

As to `NC(=O)c1nsc(C(=O)N(CC(=O)NCc2ccc(F)cc2)Cc2ccco2)c1N`, the inhibition is 6.2%.

Turning to `Cc1ccc(-c2csc(NC3OC(=O)c4ccccc43)n2)cc1` (centres undefined), the inhibition was 81.3% (active).

`CC(C)c1ccc(CC(=O)N2CCC2(C)C(=O)NS(=O)(=O)c2ccc(C(C)(C)C)cc2)cc1` (centres undefined): the inhibition was 3.4%.

For `CCc1ccc(N(CC)c2ncnc3nc[nH]c23)cc1`, the inhibition was 58.2% (active).

Consider `COCOCCn1cc(CN2CCS(=O)(=O)N(Cc3ccc(-c4cccc(N(C)C)c4)cc3)C(CC(C)C)C2=O)nn1` (centres undefined), for which the inhibition was 6.3%.

`CCOC(=O)N1CCC(Nc2c(NCCCN3CCN(c4ccc(OC)cc4)CC3)c(=O)c2=O)CC1`: the inhibition was -6.5%.

With `O=C(Nc1nnc(-c2ccc(F)cc2)s1)c1c(F)cccc1Cl`, the inhibition was 11%.

Consider `Cc1ccc(CC(=O)Nc2cccc(C#N)c2)cc1`, for which the inhibition is -4.9%.

As for `COc1ccc(NC(=O)c2cc(-c3cc(OC)c(OC)c(OC)c3)nc3ccccc23)c(OC)c1`, the inhibition was 60.9% (active).

As to `O=C(Nc1ccc(-n2cccn2)cc1)C1CCN(Cc2ccsc2)CC1`, the inhibition was 9.7%.

Take `Cc1ccc(NS(=O)(=O)c2ccc3c(c2)oc(=O)n3C)c(C)c1`: the inhibition was 21.8%.

Consider `COc1ccc(/C=C/C(=O)NC(=S)NN2CCCCC2c2cccnc2)cc1` (centres undefined), for which the inhibition is -13%.

On to `O=C(OCc1ccccc1)N1CCC2CC1c1cc(N3CCN(S(=O)(=O)c4cc(Cl)cc(Cl)c4)CC3)ccc12` (centres undefined), for which the inhibition was 10.1%.

With `Cc1ccc(SCC(=O)c2cc(C)c(OC(=S)N(C)C)c(C)c2)cc1`, the inhibition is 0%.

`CN(CCc1ccccn1)S(=O)(=O)c1ccc2c3c(cccc13)C(=O)N2`: the inhibition is 5.4%.

As for `O=C(CNC(=O)N1CC(=O)Nc2ccccc21)Nc1ccc(Br)cc1F`, the inhibition is -4.5%.

On to `Cc1ccc(COc2ccc(/C=N/NC(=O)CN3CCCCC3)cc2)cc1`, for which the inhibition is -24.1%.

Turning to `C#C[C@]1(O)CC[C@H]2[C@@H]3CCC4=CC(=O)CC[C@@H]4[C@H]3CC[C@@]21CC`, the inhibition is 3.1% and 6.1%.

For `Cn1cc(C2OC(=O)c3ccccc32)c2ccccc21` (centres undefined), the inhibition is 41.4%.

Turning to `CC(C)(C)OC(=O)NCCCCCC(=O)N/N=C/c1coc2ccccc2c1=O`, the inhibition is 4.1%.

With `OC[C@@H]1CN(Cc2ccc(-c3ccccc3)cc2)C[C@H](n2cnc3c(NC4CCCC4)ncnc32)O1`, the inhibition was -0.3%.

For `O=C(Nc1nnc(S(=O)(=O)N2CCCCCC2)s1)c1cccc(Br)c1`, the inhibition is 57% (active).

For the molecule `Cc1ccc(S(=O)(=O)N2C3C=CC(C3)C2C(=O)O)cc1` (centres undefined), the inhibition was 1.4%.

With `c1ccc(C(=NNc2nc3ccccc3s2)c2ccccn2)cc1`, the inhibition was -25.7%.

Consider `CCOC(=O)c1c(C)[nH]c(C)c1C(=O)COC(=O)/C=C/c1cccc([N+](=O)[O-])c1`, for which the inhibition is -19.4%.

In the case of `COc1ccc(-c2cc(C(F)(F)F)nc(S(C)(=O)=O)n2)cc1OC`, the inhibition is 90.7% (active).

Regarding `O=C(Nc1nc(-c2ccncc2)cs1)C1COc2ccccc2O1` (centres undefined), the inhibition is 53.8% (active).

Take `COC1(C2=NCCN2)COc2ccccc2O1` (centres undefined): the inhibition is 9.5%.

Regarding `CCOP(=O)(OCC)C(Cc1ccccc1)N=C(c1ccccc1)c1ccccc1` (centres undefined), the inhibition is 2.4%.

On to `CCOC(=O)CSc1nnc(CNC(=O)Cc2ccccc2)n1-c1ccccc1OC`, for which the inhibition is 1.5%.

On to `COc1ccc(NC(=S)SC)cc1OC`, for which the inhibition was 59.7% (active).

On to `CCCCOc1ccc(C(=O)NCC(=O)OCC(=O)N2CCN(S(=O)(=O)c3ccc(C)cc3C)CC2)cc1`, for which the inhibition is -0.3%.

Turning to `COc1cc(/C=N/Nc2ccc(C)cc2)cc(Br)c1O`, the inhibition is -27.2%.

With `COc1cc(C=C(OC(C)=O)c2ccc3c(c2)OCO3)cc(OC)c1OC`, the inhibition was -22.3%.

Consider `CCC12CN3CC(CC)(CN(C1)C31C(=O)N(C)c3ccc(C)cc31)C2=O` (centres undefined), for which the inhibition was 8.9%.

Take `COc1ccc(-c2ccc(CN3C(CC(C)C)C(=O)N(Cc4cn(CC5CCCCC5)nn4)CCS3(=O)=O)cc2)cc1` (centres undefined): the inhibition is 41.4%.

For the molecule `CN(C(=O)CCN1C(=O)/C(=C/c2ccccc2F)SC1=S)C1CCS(=O)(=O)C1` (centres undefined), the inhibition was -14.9%.

As for `Cc1ccc(N(Cc2cc(=O)[nH]c3ccccc23)C(=O)CCl)cc1`, the inhibition is 63.4% (active).

Consider `CCOC(=O)C(=Cc1ccccc1)C(=O)c1ccccc1`, for which the inhibition is 66.7% (active).

Regarding `Oc1ccc(Br)cc1/C=N/Nc1ccccn1`, the inhibition was 107% (active).

With `Cc1ccc(C(=O)CCC(=O)N(C)CC(=O)Nc2c(Cl)cccc2Cl)cc1`, the inhibition was -7.8%.

As to `COc1ccc(N(C)C(=O)CCS(=O)(=O)c2cccc3nsnc23)cc1`, the inhibition was -4%.

Consider `Cc1c(-c2ccccc2)n[nH]c1C(=O)N=Nc1c(O)[nH]c2ccccc12`, for which the inhibition was -0.9%.

For the molecule `CC(C)c1nc(SCC(=O)NC(=O)NC(C)(C)C)n[nH]1`, the inhibition was -0.6%.

As to `Cc1c(Cl)cccc1NC(=O)Nc1ccc(C(=O)N2CCCC2)cc1`, the inhibition was 3.8%.

In the case of `COc1ccccc1N1CCN(C(=O)c2cc(=O)c3cc(C)cc(C)c3o2)CC1`, the inhibition is 51% (active).

With `Cc1cccc(-n2nc3c(c2NC(=O)c2cc4ccccc4o2)CS(=O)(=O)C3)c1`, the inhibition was 4.3%.

Source of the values: PubChem BioAssay AID588850 (Sanford-Burnham Center for Chemical Genomics, 2011).
